{
  "source": "PubChem BioAssay (Tox21)",
  "note": "Results filed as inconclusive are left out. Entries that show only a call come without a potency. Active and inactive are the calls of the source. Calls come from the whole dose curve; as a rule, active = well fitted cell-killing curve with a large enough effect in the repeat runs; inconclusive = weak or mixed curves, or effect the other way; inactive = flat fitted curve, though single readings scatter.",
  "data": [
    {"experiment": "cAMP Responsive Elements (CRE) small molecule antagonists, cell-based qHTS assay: qHTS cell viability counter screen (AID 2060913); note: nearly all actives have a fitted effect of over 40% in size", "conditions": "CRE-bla HEK293T viability, CellTiter-Glo luminescence, 5 h; series mostly up to 92.4 µM", "outline": "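CRE-bla HEK293T cells (2,000/well, 18 h) given compound plus NKH477 0.25 uM final for 3 h at 37C; viability counter-screen by CellTiter-Glo luminescence in same wells after 30 min.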", "values": [
      {"smiles": "OB(O)O", "Potency": "inactive"},
      {"smiles": "CCOc1ccc(N=Nc2ccc(/C=C/c3ccc(N=Nc4ccc(OCC)cc4)cc3S(=O)(=O)O)c(S(=O)(=O)O)c2)cc1", "Potency": "inactive"},
      {"smiles": "CC(C)c1ccc(C(C)C)cc1", "Potency": "inactive"},
      {"smiles": "NC(=O)C(c1ccccc1)(c1ccccc1)[C@@H]1CCN(CCc2ccc3c(c2)CCO3)C1", "Potency": "inactive"},
      {"smiles": "CN1N=C(C(N)=O)CCC1=O", "Potency": "inactive"},
      {"smiles": "O=C(C(=O)c1ccccc1)c1ccccc1", "Potency": "inactive"},
      {"smiles": "Cc1ccccc1C(=O)N1CC/C(=N\\OS(=O)(=O)O)c2ccc(Cl)cc21", "Potency": "inactive"},
      {"smiles": "COc1cc(S(N)(=O)=O)cc(C(=O)O)c1OC", "Potency": "inactive"},
      {"smiles": "CCCC(C)c1ccccc1O", "note": "(stereo not given)", "Potency": "inactive"},
      {"smiles": "CN(C)c1cc(NC(=O)CNC(C)(C)C)c(O)c2c1C[C@H]1C[C@H]3[C@H](N(C)C)C(=O)C(C(N)=O)=C(O)[C@@]3(O)C(=O)C1=C2O", "Potency": "inactive"},
      {"smiles": "CSc1ccc(C(=O)c2[nH]c(=O)[nH]c2C)cc1", "Potency": "inactive"},
      {"smiles": "C=C(C)C(=O)OC(C)C", "Potency": "inactive"},
      {"smiles": "CCOC(=O)/C=C/C(=O)O", "Potency": "inactive"},
      {"smiles": "CCCCC(CC)COC(=O)COc1ccc(Cl)cc1Cl", "note": "(stereo not given)", "Potency": "inactive"},
      {"smiles": "COC(OC)C(C)c1ccccc1", "note": "(stereo not given)", "Potency": "inactive"},
      {"smiles": "Cc1ccc(C)cc1", "Potency": "inactive"},
      {"smiles": "CCN(CC)c1cccc(C)c1", "Potency": "inactive"},
      {"smiles": "CC(C)CCCCCCOC(=O)C1CCCCC1C(=O)OCCCCCCC(C)C", "note": "(stereo not given)", "Potency": "inactive"},
      {"smiles": "CCc1ccccc1", "Potency": "inactive"},
      {"smiles": "O=C=Nc1ccc(Cl)c(Cl)c1", "Potency": "inactive"},
      {"smiles": "CN[C@@H]1[C@H](O)[C@H](NC)[C@H]2O[C@@]3(O)C(=O)C[C@@H](C)O[C@H]3O[C@@H]2[C@H]1O", "Potency": "inactive"},
      {"smiles": "Nc1cccc(N)n1", "Potency": "inactive"},
      {"smiles": "OCCO", "Potency": "inactive"},
      {"smiles": "Cc1cc(O)ccc1N", "Potency": "inactive"},
      {"smiles": "NC(=O)NNc1ccccc1", "Potency": "inactive"},
      {"smiles": "C1CCC2(CCCCO2)OC1", "Potency": "inactive"},
      {"smiles": "CCCCOC(=O)CCCCCCCC(=O)OCCCC", "Potency": "inactive"},
      {"smiles": "CCCCCCCCCCN", "Potency": "inactive"},
      {"smiles": "O[C@@H](CNC[C@H](O)[C@H]1CCc2cc(F)ccc2O1)[C@@H]1CCc2cc(F)ccc2O1", "Potency": "inactive"},
      {"smiles": "CCCCCCCCCCCCCCN(CCO)CCO", "Potency": "inactive"},
      {"smiles": "O=C(O)C1=NN(c2ccc(S(=O)(=O)O)cc2)C(=O)C1", "Potency": "inactive"},
      {"smiles": "CCCCCCCCCCCCCCCCCO", "viability change, negative = cytotoxic": "0.838% [at 18.9 µM] (inactive)"},
      {"smiles": "O=C(O)/C=C/c1ccc(/C=C/C(=O)O)cc1", "Potency": "inactive"},
      {"smiles": "CNC(=O)c1ccccc1", "Potency": "inactive"},
      {"smiles": "CCn1cc(C(=O)O)c(=O)c2ccc(C)nc21", "Potency": "inactive"},
      {"smiles": "O=C1CCCc2c1cc1ccc3cccc4ccc2c1c34", "Potency": "inactive"},
      {"smiles": "OCC(O)CO", "Potency": "inactive"},
      {"smiles": "ON=C1CCCCC1", "Potency": "inactive"},
      {"smiles": "COc1ccc(CCO)cc1", "Potency": "inactive"},
      {"smiles": "CS(=O)(=O)O", "Potency": "inactive"}
    ]},
    {"experiment": "cAMP Responsive Elements (CRE) small molecule agonists, cell-based qHTS assay: qHTS cell viability counter screen (AID 2060914); note: nearly all actives have a fitted effect of over 50% in size", "conditions": "CRE-bla HEK293T viability, CellTiter-Glo luminescence, 5 h; series mostly up to 92.4 µM", "outline": "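In the same wells as the reporter read, viability of CRE-bla HEK 293T cells was quantified by CellTiter-Glo luminescence after a 3 h compound exposure.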", "values": [
      {"smiles": "OB(O)O", "Potency": "inactive"},
      {"smiles": "CCOc1ccc(N=Nc2ccc(/C=C/c3ccc(N=Nc4ccc(OCC)cc4)cc3S(=O)(=O)O)c(S(=O)(=O)O)c2)cc1", "Potency": "inactive"},
      {"smiles": "CC(C)c1ccc(C(C)C)cc1", "Potency": "inactive"},
      {"smiles": "NC(=O)C(c1ccccc1)(c1ccccc1)[C@@H]1CCN(CCc2ccc3c(c2)CCO3)C1", "Potency": "inactive"},
      {"smiles": "CN1N=C(C(N)=O)CCC1=O", "Potency": "inactive"},
      {"smiles": "O=C(C(=O)c1ccccc1)c1ccccc1", "Potency": "inactive"},
      {"smiles": "Cc1ccccc1C(=O)N1CC/C(=N\\OS(=O)(=O)O)c2ccc(Cl)cc21", "Potency": "inactive"},
      {"smiles": "COc1cc(S(N)(=O)=O)cc(C(=O)O)c1OC", "Potency": "inactive"},
      {"smiles": "CCCC(C)c1ccccc1O", "note": "(stereo not given)", "Potency": "inactive"},
      {"smiles": "CN(C)c1cc(NC(=O)CNC(C)(C)C)c(O)c2c1C[C@H]1C[C@H]3[C@H](N(C)C)C(=O)C(C(N)=O)=C(O)[C@@]3(O)C(=O)C1=C2O", "Potency": "inactive"},
      {"smiles": "CSc1ccc(C(=O)c2[nH]c(=O)[nH]c2C)cc1", "Potency": "inactive"},
      {"smiles": "C=C(C)C(=O)OC(C)C", "Potency": "inactive"},
      {"smiles": "CCOC(=O)/C=C/C(=O)O", "Potency": "inactive"},
      {"smiles": "CCCCC(CC)COC(=O)COc1ccc(Cl)cc1Cl", "note": "(stereo not given)", "Potency": "inactive"},
      {"smiles": "COC(OC)C(C)c1ccccc1", "note": "(stereo not given)", "Potency": "inactive"},
      {"smiles": "Cc1ccc(C)cc1", "Potency": "inactive"},
      {"smiles": "CCN(CC)c1cccc(C)c1", "Potency": "inactive"},
      {"smiles": "CC(C)CCCCCCOC(=O)C1CCCCC1C(=O)OCCCCCCC(C)C", "note": "(stereo not given)", "Potency": "inactive"},
      {"smiles": "CCc1ccccc1", "Potency": "inactive"},
      {"smiles": "O=C=Nc1ccc(Cl)c(Cl)c1", "Potency": "inactive"},
      {"smiles": "CN[C@@H]1[C@H](O)[C@H](NC)[C@H]2O[C@@]3(O)C(=O)C[C@@H](C)O[C@H]3O[C@@H]2[C@H]1O", "Potency": "inactive"},
      {"smiles": "Nc1cccc(N)n1", "Potency": "inactive"},
      {"smiles": "OCCO", "Potency": "inactive"},
      {"smiles": "Cc1cc(O)ccc1N", "Potency": "inactive"},
      {"smiles": "NC(=O)NNc1ccccc1", "Potency": "inactive"},
      {"smiles": "C1CCC2(CCCCO2)OC1", "Potency": "inactive"},
      {"smiles": "CCCCOC(=O)CCCCCCCC(=O)OCCCC", "Potency": "inactive"},
      {"smiles": "CCCCCCCCCCN", "Potency": "inactive"},
      {"smiles": "O[C@@H](CNC[C@H](O)[C@H]1CCc2cc(F)ccc2O1)[C@@H]1CCc2cc(F)ccc2O1", "Potency": "inactive"},
      {"smiles": "CCCCCCCCCCCCCCN(CCO)CCO", "Potency": "inactive"},
      {"smiles": "O=C(O)C1=NN(c2ccc(S(=O)(=O)O)cc2)C(=O)C1", "Potency": "inactive"},
      {"smiles": "CCCCCCCCCCCCCCCCCO", "activity change, negative = cytotoxicity": "-1.37% [at 18.9 µM] (inactive)"},
      {"smiles": "O=C(O)/C=C/c1ccc(/C=C/C(=O)O)cc1", "Potency": "inactive"},
      {"smiles": "CNC(=O)c1ccccc1", "Potency": "inactive"},
      {"smiles": "CCn1cc(C(=O)O)c(=O)c2ccc(C)nc21", "Potency": "inactive"},
      {"smiles": "O=C1CCCc2c1cc1ccc3cccc4ccc2c1c34", "Potency": "inactive"},
      {"smiles": "OCC(O)CO", "Potency": "inactive"},
      {"smiles": "ON=C1CCCCC1", "Potency": "inactive"},
      {"smiles": "COc1ccc(CCO)cc1", "Potency": "inactive"},
      {"smiles": "CS(=O)(=O)O", "Potency": "inactive"}
    ]}
  ]
}
